Source: PubChem BioAssay (Broad Institute)
SIRT5 block = blocks human SIRT5 desuccinylation of peptide; Q9NXA8; Purified SirT5, succinyl-peptide AMC, trypsin-coupled fluorescence; 330,000 compounds, 1.1% hits; inhibition, % at 15 µM; in the data active means inhibition above about 15%
ERAP1 HTS inh = blocks human ERAP1 aminopeptidase activity. Q9NZ08. recombinant ERAP1, Leu-AMC fluorescence, 60 min. inhibition, % at 10.7 µM. 340,000 compounds, 0.15% hits;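 active means mean replicate inhibition of at least 30%, or all replicates individually reaching that 30% level; inactive means mean below 30% and not every replicate reaching it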;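 further: 0% = neutral control wells and 100% = L-leucinethiol positive control wells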
FGF22 binding = binders of recombinant human FGF22 by thermal shift | Q9HCT0 | SYPRO orange fluorescence; percent of sucrose octasulfate shift, DMSO zero | activity (Tm shift, normalised), % at 9.99 µM | 340,000 compounds, 1.5% hits | AID 651658;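 active means mean Tm shift, scaled 0 neutral to 100 positive control, at about 1.3% or above, every replicate too, limit read from the data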
Target sequence (Q9HCT0 whole entry, looked up): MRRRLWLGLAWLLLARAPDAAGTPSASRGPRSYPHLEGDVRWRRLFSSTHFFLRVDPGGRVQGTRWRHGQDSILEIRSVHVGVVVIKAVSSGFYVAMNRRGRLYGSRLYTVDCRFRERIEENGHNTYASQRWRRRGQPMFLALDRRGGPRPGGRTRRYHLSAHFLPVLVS
Casp6 inh = blocks human caspase-6 cleavage activity | P55212 | purified caspase-6, Z-VEID-R110 cleavage fluorescence | inhibition, % at 12.5 µM | 350,000 compounds, 0.53% hits | AID 686996;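 active means mean inhibition across replicates at least about 35%, with every replicate also reaching that limit, limit read from the data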;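 further: 0% = median of neutral control wells and 100% = no fluorescence left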
Target sequence (P55212 24-179 limits assumed): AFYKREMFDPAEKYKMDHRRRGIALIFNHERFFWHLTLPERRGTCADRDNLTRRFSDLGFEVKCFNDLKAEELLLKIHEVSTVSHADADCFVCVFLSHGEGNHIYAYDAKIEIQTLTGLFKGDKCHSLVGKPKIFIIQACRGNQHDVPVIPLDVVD
Target sequence (P55212 194-293 limits assumed): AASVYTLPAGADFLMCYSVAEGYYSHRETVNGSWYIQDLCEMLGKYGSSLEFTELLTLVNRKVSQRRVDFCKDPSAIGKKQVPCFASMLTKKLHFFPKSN
Active calls of the source: *; . = no result given; ! = not confirmed by another sample. Hits are enriched below; roughly 3.1% of the tested compounds scored in any of these assays.

SMILES	SIRT5 block	ERAP1 HTS inh	FGF22 binding	Casp6 inh
COc1ccc(C#Cc2cnc3c(c2)C(=O)N([C@@H](C)CO)C[C@H](C)[C@H](CN(C)CC2CC2)O3)cc1	.	0	0	-2
O=S(=O)(c1ccc(Cl)c(NC(=S)Nc2cccc(O)c2)c1)N1CCOCC1	-3	4	1.7*	7
Cc1ccc(S(=O)(=O)Nc2ccc3c(c2)CC(=O)N([C@H](C)CO)C[C@H](C)[C@@H](CN(C)CC2CCCCC2)O3)cc1	19*	0	0	3
O=C1C2C3C=CC(CC3)C2C(=O)N1c1nccs1 (stereo not given)	-1	-1	0	67*
C[C@H]1CN([C@@H](C)CO)C(=O)Cc2cc(NC(=O)C3CCCCC3)ccc2O[C@@H]1CN(C)Cc1ccc(-c2ccccc2)cc1	-4	2	0	0
Cc1cc(C(=O)Nc2cccc3c2O[C@@H](CN(C)Cc2ccc(Oc4ccccc4)cc2)[C@H](C)CN([C@H](C)CO)C3=O)n(C)n1	22*	-2	-1	0
Cc1ccc(S(=O)(=O)N2CCN(Cc3ccsc3)CC2)cc1	0	-4	43*	2
COC(=O)C1=C(C(=O)OC)C(c2ccccc2O)c2sc(=O)[nH]c2S1 (stereo not given)	16*	6	0	9
NC(=S)N/N=C/c1ccc(-c2ccccc2)o1	0	3	0	1
NCC[C@@H]1CC[C@H](NC(=O)C2CC2)[C@@H](CO)O1	-1	-1	.	-2
O=C(Nc1ccc2c(c1)OCCO2)N1CCOCC1	-2	-2	0	.
O=S1(=O)N=C(N/N=C/c2ccc(Br)o2)c2ccccc21	6	-3	43*	4
COc1ccc(NC(=O)N(C)C[C@H]2Oc3ccc(NC(=O)CCCCCC(=O)Nc4ccccc4N)cc3C(=O)N([C@@H](C)CO)C[C@@H]2C)cc1	-3	-1	0	1
COc1ccccc1NCCC(=O)O	-2	3	0	-1
Cc1cc(C2(O)C(=O)Nc3ccccc32)ccc1F (stereo not given)	1	0	0	36*
Cc1ccc(S(=O)(=O)N(C)C[C@H]2OCCCC[C@H](C)Oc3ccc(NS(=O)(=O)c4ccc(F)cc4)cc3C(=O)N([C@@H](C)CO)C[C@H]2C)cc1	25*	2	0	0
Cc1cccc(-n2c(C)nc3cc(C(=O)NCCN4CCOCC4)ccc32)c1	.	0	0	89*
COc1ccc2[nH]cc(/C=N/NS(=O)(=O)c3ccc(C)cc3)c2c1	-5	.	0	0
C[C@@H]1CN([C@H](C)CO)C(=O)c2cccc(NC(=O)Nc3ccccc3)c2O[C@@H]1CN(C)Cc1ccc(C(=O)Nc2ccccc2N)cc1	1	2	0	.
C[N+]1(CC2COC3(CCCCC3)O2)CCCC1 (stereo not given)	-4	81*	0	2
COc1cc(OC)cc(C(=O)Nc2cccc(NC(=O)c3cccs3)c2)c1	-1	-3	0	0
c1ccc(CN2CCC(=NNc3nc4ccccc4[nH]3)CC2)cc1	10	-2	43	3
CCc1ccc(N=C2NC(=O)/C(=C/c3cc(Br)c(OCC(=O)O)c(OC)c3)S2)cc1	15	-2	.	64*
CN1C(=O)c2cc(NC(=O)c3ccccc3)ccc2OC[C@H]2O[C@H](CC(=O)O)CC[C@H]21	-3	0	0	2
COc1ccc(Nc2c(-c3ccc(C)cc3)nc3cnccn23)cc1	18*	.	0	13
SMILES	SIRT5 block	ERAP1 HTS inh	FGF22 binding	Casp6 inh
Cc1ccccc1-c1ccc([C@H]2[C@H]3CN(C(=O)Nc4cccc(F)c4)CC(=O)N3[C@H]2CO)cc1	-2	.	.	.
O=C(Nc1ccc2c(c1)[C@H]1C[C@H](CC(=O)N3CCc4ccccc4C3)O[C@H](CO)[C@H]1O2)C1CCC1	2	0	0	0
CCO[C@@H]1OC(C(=O)O)=C[C@H](C2CCCCC2)[C@H]1CCCO	.	.	0	2
O=C(C[C@@H]1CC[C@H]2[C@@H](COC[C@H](O)CN2CC2CCOCC2)O1)NCC1CCCCC1	0	-2	0	-2
CC(=O)Nc1ccc(-c2nc(C)c(C(C)=O)n2O)cc1	0	8	1	4
O=C(C[C@@H]1CC[C@H]2[C@@H](COC[C@H](O)CN2CC2CCOCC2)O1)N1CCOCC1	2	-1	0	-1
O=C(NCC[C@@H]1CC[C@@H](NS(=O)(=O)c2ccccc2)[C@H](CO)O1)c1cc(Cl)cc(Cl)c1	0	-1	0	0
C[C@@H]1CCCCO[C@H](CN(C)S(=O)(=O)c2ccc(Cl)cc2)[C@@H](C)CN([C@H](C)CO)C(=O)c2cc(NC(=O)CCC(F)(F)F)ccc2O1	2	3	0	0
Cc1ccc(S(=O)(=O)N(C)C[C@@H]2Oc3ccc(NC(=O)Nc4ccccc4)cc3C(=O)N([C@H](C)CO)C[C@@H]2C)cc1	0	-5	-1	3
CC1CCC(C(C)C)C(OCC(O)C[N+]2(C)CCCCC2)C1 (stereo not given)	-1	103*	42	-2
CC1=CC(C)(C)NC(=S)N1c1ccc(C)c(C)c1	-1	-3	43	-1
O=C(C[C@H]1CC[C@H](NC(=O)C2CCC2)[C@H](CO)O1)NCc1ccccc1Cl	25*	0	0	-1
N/C(=N\NC(=O)c1ccc(F)cc1)c1cc2ccccc2oc1=O	-4	0	43*	-5
COc1ccc(/C=C/c2c([N+](=O)[O-])c(=O)n(C)c(=O)n2C)cc1	2	4	43*	1
O=C(C[C@H]1CC[C@H](NC(=O)CC2CC2)[C@@H](CO)O1)NCc1ccc(-c2ccccc2)cc1	-1	-2	0	-2
CCCCNS(=O)(=O)c1cc(-c2nn(C)c(=O)c3ccccc23)ccc1C	0	0	0	36*
Nc1ccccc1C(=O)N=Nc1[nH]c(N)c2ccccc12	18*	2	0	1
CC(C)(C)N(Cc1ccccc1)C(=O)COC(=O)C1CCN(c2ccc(C(F)(F)F)cn2)CC1	-14	2	0	-1
O=c1[nH]c(Cc2ccc(F)cc2)nc2scc(-c3ccc(F)cc3)c12	21*	-3	0	-5
CN1CCN(C(=O)C[C@H]2CC[C@H]3[C@@H](COC[C@@H](O)CN3Cc3cccc(F)c3)O2)CC1	1	1	43*!	0
CC(C)CSc1nc2ccccc2n1CC(=O)O	-1	-1	43*	0
COc1cccc(CN2CCN(C(=O)Nc3ccc([N+](=O)[O-])cc3)CC2)c1	-3	2	43*	-3
Oc1ccc(-c2cnns2)c(O)c1	31*	2	0	15
